Calls of active or inactive are those of the source. Calls follow the shape of the dose curve; as a rule, active = well fitted activation curve with a large enough effect; inconclusive = small, poorly fitted or top-dose-only effect; inactive = flat fitted curve, though single readings scatter.
Assay: Cellular Toxicity (caspase-3) N2a (AID 665);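 also: compound exposure lasted 16 h at 37 °C before readout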
Conditions: N2a cells, luminescence, normalized: DMSO 0%, 10 µM staurosporine 100%; series mostly up to 92.2 µM; caspase-3 activation: at the top concentration
Excerpt: NIH Chemical Genomics Center [NCGC]
NIH Molecular Libraries Screening Centers Network [MLSCN]
National Institutes of Environmental Health Sciences [NIEHS]
National Toxicology Program [NTP]
We have developed a 1536-well cell-based assay for quantitative high throughput screening (qHTS) against a number of cell lines to determine in vitro caspase 3/7 activity of small molecules. This particular assay uses the N2a cell line which is derived from mouse neuroblastoma.
NCGC Assay Protocol Summary:
The Caspase-Glo 3/7 assay (Promega) is a homogeneous method to measure caspase-3 and caspase-7 activities in cultured cells. The quantitation of caspase 3/7 activity is based on the cleavage of a peptide-aminoluciferin substrate. After caspase cleaves the substrate the free aminoluciferin is liberated and serves as the substrate of luciferase, which generates the light. The luminescent signal is proportional to the amount of caspase 3/7 activity present.
Using the Caspase-Glo 3/7 assay, the amount of caspase 3/7 activity was measured in the N2a cells with complete culture medium following compound treatment for 16 hours. The assay was performed in opaque white 1536-well plates. In the screen, staurosporine and doxorubicin were used as positive controls. Library compounds were measured for their ability to cause the activation of caspase 3/7 in the cell line, as reflected by an increase in luminescence signal, in a concentration-dependent manner. Data were normalized to the controls for basal activity (DMSO only) and 100% stimulation (10 uM staurosporine). AC50 values were determined from concentration-response data modeled with the standard Hill equation.
qHTS protocol for caspase 3/7 assay in mouse N2a cell line
[Step] [Parameter] [Value] [Description]
1. Reagent; 5 uL; 1500 mouse N2a cells/well
2. Time; 5 hr; 37 °C incubation
4. Controls; 23 nL; doxorubicin 7 pM to 100 uM & staurosporine 1.4 pM to 20 uM
5. Time; 16 hr; 37 °C incubation
6. Reagent; 5 uL; Caspase-Glo 3/7 reagent
7. Time; 1 hr; Room Temperature
8. Detection; Luminescence; Viewlux plate reader
Keywords: caspase 3/7, apoptosis, mouse N2a cell line, luminescence, NTPHTS, NTPHTS_NCGC, NIEHS, EPA, DSSTox, MLSMR, MLSCN, NIH Roadmap, qHTS, NCGC

Row | SMILES | caspase-3 activation
1 | COc1ccc(C(Cl)=C(c2ccc(OC)cc2)c2ccc(OC)cc2)cc1 | -1.07% (inactive)
2 | COc1cc([C@H]2Oc3cc([C@H]4Oc5cc(O)cc(O)c5C(=O)[C@@H]4O)ccc3O[C@@H]2CO)ccc1O | -2.76% (inactive)
3 | COc1ccc(C(=O)c2ccccc2)c(O)c1 | -2.14% (inactive)
4 | CCCN(CCC)S(=O)(=O)c1ccc(C(=O)O)cc1 | -1.49% (inactive)
5 | NCCNc1cccc2ccccc12 | -0.37% (inactive)
6 | OC[C@H]1O[C@@H]2O[C@H]3[C@H](O)[C@@H](O)[C@@H](O[C@H]4[C@H](O)[C@@H](O)[C@@H](O[C@H]5[C@H](O)[C@@H](O)[C@@H](O[C@H]6[C@H](O)[C@@H](O)[C@@H](O[C@H]7[C@H](O)[C@@H](O)[C@@H](O[C@H]8[C@H](O)[C@@H](O)[C@@H](O[C@H]1[C@H](O)[C@H]2O)O[C@@H]8CO)O[C@@H]7CO)O[C@@H]6CO)O[C@@H]5CO)O[C@@H]4CO)O[C@@H]3CO | -0.491% (inactive)
7 | C=C[C@H]1CN2CC[C@H]1C[C@@H]2[C@@H](O)c1ccnc2ccc(OC)cc12 | 0.812% (inactive)
8 | CCOc1ccccc1C(N)=O | -2.78% (inactive)
9 | Oc1ccc(Cl)cc1Cc1cc(Cl)ccc1O | 6.71% (inactive)
10 | CCOc1ccc(NC(C)=O)cc1 | -3.64% (inactive)
11 | C/C=C/c1ccc(O)c(OC)c1 | 0.669% (inactive)
12 | CCCCC(CC)COC(=O)c1ccc(N(C)C)cc1 (stereo not given) | -0.659% (inactive)
13 | NC(=O)c1ccccc1O | 0.485% (inactive)
14 | O=C(O)c1ccc(S(=O)(=O)N(Cl)Cl)cc1 | 2.28% (inactive)
15 | Oc1c(Cl)cc(Cl)c(Cl)c1Cc1c(O)c(Cl)cc(Cl)c1Cl | 23.9% (inactive)
